# Data taken from the supplement of paper PMC8728848.
# This excerpt belongs to a sample that is enriched for the strongest signals.
# Tests used:
# Experiment in all cases: glycan array binding signal (z-score within array); higher = stronger binding
# Settings in all cases: glycan notation: IUPAC condensed, linker removed
# [1] = molecular target: Fuc(a1-2)Gal(b1-3)GalNAc(b1-4)[Neu5Ac(a2-3)]Gal(b1-4)Glc
# Method in brief: (§1)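 Glycan array data came from 3228 arrays in the Consortium for Functional Glycomics database, and only arrays with an available protein sequence were kept. Glycan names were put into IUPAC-condensed notation, and columns mapping to the same glycan were averaged. The binding signal is a within-array Z-score, averaged across arrays of one protein sequence run at different concentrations or buffers and across linkers. A negative Z-score can be read as non-binding.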
# [2] = molecular target: Fuc(a1-2)Gal(b1-3)GlcNAc6S
# Method in brief: as §1
# [3] = molecular target: Fuc(a1-2)Gal(b1-3)[Fuc(a1-4)]GlcNAc(b1-2)Man(a1-3)[Fuc(a1-2)Gal(b1-3)[Fuc(a1-4)]GlcNAc(b1-2)Man(a1-3)]Man(b1-4)GlcNAc(b1-4)GlcNAc
# Method in brief: as §1
# [4] = molecular target: Fuc(a1-2)Gal(b1-4)Glc6S
# Method in brief: as §1
# [5] = molecular target: Fuc(a1-2)Gal(b1-4)GlcNAc(b1-2)[Fuc(a1-2)Gal(b1-4)GlcNAc(b1-4)]Man(a1-3)[Fuc(a1-2)Gal(b1-4)GlcNAc(b1-2)Man(a1-6)]Man(b1-4)GlcNAc(b1-4)GlcNAc
# Method in brief: as §1
# [6] = molecular target: Fuc(a1-2)GlcNAc
# Method in brief: as §1
# [7] = molecular target: Fuc(a1-2)[Gal(a1-3)]Gal(b1-3)GalNAc(b1-3)Gal(a1-4)Gal(b1-4)Glc
# Method in brief: as §1
# [8] = molecular target: Fuc(a1-2)[Gal(a1-3)]Gal(b1-3)GlcNAc(b1-3)GalNAc
# Method in brief: as §1
# [9] = molecular target: Fuc(a1-2)[Gal(a1-3)]Gal(b1-4)[Fuc(a1-3)]GlcNAc
# Method in brief: as §1
# [10] = molecular target: Fuc(a1-2)[GalNAc(a1-3)]Gal(b1-4)[Fuc(a1-3)]GlcNAc(b1-3)GalNAc
# Method in brief: as §1
# [11] = molecular target: Fuc(a1-2)[GalNAc(a1-4)]Gal(b1-4)GlcNAc
# Method in brief: as §1
# [12] = molecular target: Fuc(a1-3)[Gal(b1-4)]GlcNAc(b1-3)Gal(b1-3)[Fuc(a1-4)]GlcNAc
# Method in brief: as §1
# [13] = molecular target: Fuc(a1-3)[GalNAc(b1-4)]GlcNAc
# Method in brief: as §1
# [14] = molecular target: Gal(a1-3)Gal(b1-3)Glc
# Method in brief: as §1
# [15] = molecular target: Gal(a1-3)Gal(b1-4)GlcNAc(b1-2)Man(a1-3)[Gal(a1-3)Gal(b1-4)GlcNAc(b1-2)Man(a1-6)]Man(b1-4)GlcNAc(b1-4)GlcNAc
# Method in brief: as §1
# [16] = molecular target: Gal(a1-3)GlcNAc
# Method in brief: as §1
# [17] = molecular target: Gal(b1-3)GalNAc(a1-3)[Fuc(a1-2)]Gal(b1-4)Glc
# Method in brief: as §1
# [18] = molecular target: Gal(b1-3)GalNAc(a1-3)[Fuc(a1-2)]Gal(b1-4)GlcNAc
# Method in brief: as §1
# [19] = molecular target: Gal(b1-3)GlcNAc(a1-6)Gal(b1-4)GlcNAc
# Method in brief: as §1
# [20] = molecular target: Gal(b1-3)GlcNAc(b1-3)Gal(b1-4)GlcNAc
# Method in brief: as §1
# [21] = molecular target: Gal(b1-3)[Neu5Ac(a2-6)]GlcNAc(b1-4)Gal(b1-4)Glc
# Method in brief: as §1
# [22] = molecular target: Gal(b1-4)GlcNAc
# Method in brief: as §1
# [23] = molecular target: Gal(b1-4)GlcNAc(b1-2)[Gal(b1-4)GlcNAc(b1-4)]Man(a1-3)[Gal(b1-4)GlcNAc(b1-2)[Gal(b1-4)GlcNAc(b1-6)]Man(a1-6)]Man(b1-4)GlcNAc(b1-4)GlcNAc
# Method in brief: as §1
# [24] = molecular target: Gal(b1-4)GlcNAc(b1-2)[Gal(b1-4)GlcNAc(b1-6)]Man(a1-6)[Gal(b1-4)GlcNAc(b1-2)Man(a1-3)]Man(b1-4)GlcNAc(b1-4)[Fuc(a1-6)]GlcNAc
# Method in brief: as §1
# [25] = molecular target: Gal(b1-4)GlcNAc(b1-2)[Gal(b1-4)GlcNAc(b1-6)]Man(a1-6)[GlcNAc(b1-4)][Gal(b1-4)GlcNAc(b1-2)Man(a1-3)]Man(b1-4)GlcNAc(b1-4)GlcNAc
# Method in brief: as §1
# [26] = molecular target: Gal3S(b1-4)[Fuc(a1-3)]Glc6S
# Method in brief: as §1
# [27] = molecular target: GalNAc(b1-3)Gal(a1-4)Gal(b1-4)GlcNAc(b1-3)Gal(b1-4)Glc
# Method in brief: as §1
# [28] = molecular target: GalNAc3S(b1-4)[Fuc(a1-3)]GlcNAc
# Method in brief: as §1
# [29] = molecular target: GalNAc4S6S(b1-4)GlcNAc
# Method in brief: as §1
# [30] = molecular target: Glc(a1-6)Glc(a1-6)Glc(a1-6)Glc
# Method in brief: as §1
# [31] = molecular target: GlcNAc(a1-4)Gal(b1-4)GlcNAc(b1-3)Gal(b1-4)[Fuc(a1-3)]GlcNAc(b1-3)Gal(b1-4)[Fuc(a1-3)]GlcNAc
# Method in brief: as §1
# [32] = molecular target: GlcNAc(b1-3)Gal(b1-4)GlcNAc(b1-2)[GlcNAc(b1-3)Gal(b1-4)GlcNAc(b1-6)]Man(a1-6)[GlcNAc(b1-3)Gal(b1-4)GlcNAc(b1-2)Man(a1-3)]Man(b1-4)GlcNAc(b1-4)GlcNAc
# Method in brief: as §1
# [33] = molecular target: GlcNAc(b1-3)Gal(b1-4)GlcNAc(b1-3)Gal(b1-4)GlcNAc(b1-3)Gal(b1-4)GlcNAc(b1-3)Gal(b1-4)GlcNAc(b1-2)[GlcNAc(b1-3)Gal(b1-4)GlcNAc(b1-3)Gal(b1-4)GlcNAc(b1-3)Gal(b1-4)GlcNAc(b1-3)Gal(b1-4)GlcNAc(b1-6)]Man(a1-6)[GlcNAc(b1-3)Gal(b1-4)GlcNAc(b1-3)Gal(b1-4)GlcNAc(b1-3)Gal(b1-4)GlcNAc(b1-3)Gal(b1-4)GlcNAc(b1-2)Man(a1-3)]Man(b1-4)GlcNAc(b1-4)[Fuc(a1-6)]GlcNAc
# Method in brief: as §1
# [34] = molecular target: GlcNAc(b1-3)[GlcNAc(b1-6)]Gal(b1-4)GlcNAc
# Method in brief: as §1
# [35] = molecular target: GlcNAc(b1-3)[GlcNAc(b1-6)]GlcNAc
# Method in brief: as §1
# [36] = molecular target: GlcNAc(b1-4)Gal(b1-4)GlcNAc
# Method in brief: as §1
# [37] = molecular target: Man(a1-2)Man(a1-3)[Man(a1-2)Man(a1-6)]Man(a1-6)[Man(a1-2)Man(a1-2)Man(a1-3)]Man(b1-4)GlcNAc(b1-4)GlcNAc
# Method in brief: as §1
# [38] = molecular target: Man(a1-2)Man(a1-3)[Man(a1-3)[Man(a1-6)]Man(a1-6)]Man(b1-4)GlcNAc(b1-4)GlcNAc
# Method in brief: as §1
# [39] = molecular target: Man(a1-2)Man(a1-3)[Man(a1-6)]Man(a1-6)[Man(a1-2)Man(a1-3)]Man(b1-4)GlcNAc(b1-4)GlcNAc
# Method in brief: as §1
# [40] = molecular target: Man(a1-3)[Man(a1-6)]Man(a1-6)[Man(a1-3)]Man(b1-4)GlcNAc(b1-4)GlcNAc
# Method in brief: as §1
# [41] = molecular target: Neu5Ac(a2-3)Gal(b1-4)GlcNAc(b1-3)Gal(b1-4)GlcNAc(b1-3)Gal(b1-4)GlcNAc(b1-2)Man(a1-3)[Neu5Ac(a2-3)Gal(b1-4)GlcNAc(b1-3)Gal(b1-4)GlcNAc(b1-3)Gal(b1-4)GlcNAc(b1-2)Man(a1-6)]GalNAc
# Method in brief: as §1
# [42] = molecular target: Neu5Ac(a2-3)Gal(b1-4)GlcNAc(b1-6)[Neu5Ac(a2-3)Gal(b1-3)]GalNAc
# Method in brief: as §1
# [43] = molecular target: Neu5Ac(a2-3)Gal(b1-4)[Fuc(a1-3)]GlcNAc
# Method in brief: as §1
# [44] = molecular target: Neu5Ac(a2-3)Gal(b1-4)[Fuc(a1-3)]GlcNAc(b1-3)GalNAc
# Method in brief: as §1
# [45] = molecular target: Neu5Ac(a2-3)Gal6S(b1-4)[Fuc(a1-3)]GlcNAc
# Method in brief: as §1
# [46] = molecular target: Neu5Ac(a2-6)Gal
# Method in brief: as §1
# [47] = molecular target: Neu5Ac(a2-6)Gal(b1-4)GlcNAc(b1-2)Man(a1-6)Man(b1-4)GlcNAc(b1-4)GlcNAc
# Method in brief: as §1
# [48] = molecular target: Neu5Ac(a2-6)Gal(b1-4)GlcNAc(b1-2)Man(a1-6)[Gal(b1-4)GlcNAc(b1-2)Man(a1-3)]Man(b1-4)GlcNAc(b1-4)GlcNAc
# Method in brief: as §1
# [49] = molecular target: Neu5Ac(a2-6)Gal(b1-4)GlcNAc(b1-2)Man(a1-6)[GlcNAc(b1-2)Man(a1-3)]Man(b1-4)GlcNAc(b1-4)GlcNAc
# Method in brief: as §1
# [50] = molecular target: Neu5Ac(a2-6)Gal(b1-4)GlcNAc(b1-6)GalNAc
# Method in brief: as §1
# [51] = molecular target: Neu5Ac(a2-6)Gal(b1-4)GlcNAc(b1-6)[Gal(b1-3)]GalNAc
# Method in brief: as §1
# [52] = molecular target: Neu5Ac(a2-8)Neu5Ac
# Method in brief: as §1
# [53] = molecular target: Neu5Gc(a2-3)Gal(b1-3)GlcNAc
# Method in brief: as §1
binder,measurement,setting,value
XL-35 (Xenopus laevis) (protein) MLVHILLLLVTGGLSQSCDPVVIVASKNMVKQLDCDKFRNCKEIKDSNEEAQDGIYTLTSPDGISYQTFCDMTTNGGGWTLVASVHENNMAGKCTIGDRWSSQQGNRADYPEGDGNWANYNTFGSAGGATSDDYKNPGYYDIEAYNLGVWHVPNKTPLSVWRNSSLQRYRTTDGILFKHGGNLFSLYRIYPVKYGIGSCSKDSGPTVPVVYDLGSANLTASFYSPGFRSQFTPGYIQFRPINTEKAALALCPGMKMESCNVEHVCIGGGGYFPEADPRQCGDFAAYDFNGYGTKKFNSAGIEITEAAVLLFYL,glycan array binding signal (z-score),[1],-0.108
same,glycan array binding signal (z-score),[2],-0.184
same,glycan array binding signal (z-score),[3],-0.215
same,glycan array binding signal (z-score),[4],0.014
same,glycan array binding signal (z-score),[5],0.358
same,glycan array binding signal (z-score),[6],-0.021
same,glycan array binding signal (z-score),[7],-0.322
same,glycan array binding signal (z-score),[8],-0.477
same,glycan array binding signal (z-score),[9],-0.202
same,glycan array binding signal (z-score),[10],20.3
same,glycan array binding signal (z-score),[11],-0.131
same,glycan array binding signal (z-score),[12],-0.053
same,glycan array binding signal (z-score),[13],6.12
same,glycan array binding signal (z-score),[14],2.36
same,glycan array binding signal (z-score),[15],0.152
same,glycan array binding signal (z-score),[16],15.9
same,glycan array binding signal (z-score),[17],-0.227
same,glycan array binding signal (z-score),[18],-0.337
same,glycan array binding signal (z-score),[19],-0.171
same,glycan array binding signal (z-score),[20],-0.474
same,glycan array binding signal (z-score),[21],0.794
same,glycan array binding signal (z-score),[22],-0.066
same,glycan array binding signal (z-score),[23],0.777
same,glycan array binding signal (z-score),[24],0.078
same,glycan array binding signal (z-score),[25],-0.452
same,glycan array binding signal (z-score),[26],0.818
same,glycan array binding signal (z-score),[27],-0.027
same,glycan array binding signal (z-score),[28],-0.078
same,glycan array binding signal (z-score),[29],0.078
same,glycan array binding signal (z-score),[30],0.158
same,glycan array binding signal (z-score),[31],1.05
same,glycan array binding signal (z-score),[32],0.95
same,glycan array binding signal (z-score),[33],0.094
same,glycan array binding signal (z-score),[34],-0.01
same,glycan array binding signal (z-score),[35],-0.058
same,glycan array binding signal (z-score),[36],4.54
same,glycan array binding signal (z-score),[37],-0.156
same,glycan array binding signal (z-score),[38],-0.086
same,glycan array binding signal (z-score),[39],-0.092
same,glycan array binding signal (z-score),[40],0.065
same,glycan array binding signal (z-score),[41],0.335
same,glycan array binding signal (z-score),[42],-0.518
same,glycan array binding signal (z-score),[43],-0.21
same,glycan array binding signal (z-score),[44],0.775
same,glycan array binding signal (z-score),[45],-0.241
same,glycan array binding signal (z-score),[46],-0.04
same,glycan array binding signal (z-score),[47],-0.2
same,glycan array binding signal (z-score),[48],-0.115
same,glycan array binding signal (z-score),[49],0.009
same,glycan array binding signal (z-score),[50],-0.112
same,glycan array binding signal (z-score),[51],0.356
same,glycan array binding signal (z-score),[52],-0.216
same,glycan array binding signal (z-score),[53],-0.235
